# Results from PMC7862700, “An all-to-all approach to the identification of sequence-specific readers for epigenetic DNA modifications on cytosine”.
# What was measured:
# Assay in all cases: DAPPL (digital affinity profiling via proximity ligation, sequencing); 10 mM Tris-HCl pH 7.5, 50 mM NaCl, 1 mM DTT, 4% glycerol, room temperature, 30 min; GST-TFs on glutathione beads, 16-mer random dsDNA library, 0.1% formaldehyde crosslink after washing; high values mean tight binding
# FLI1 = target: T1, FLI1 (Homo sapiens, UniProt Q01543 1-452); conditions: protein: recombinant; tags: N-terminal GST; dsDNA, one strand shown
# T1 sequence: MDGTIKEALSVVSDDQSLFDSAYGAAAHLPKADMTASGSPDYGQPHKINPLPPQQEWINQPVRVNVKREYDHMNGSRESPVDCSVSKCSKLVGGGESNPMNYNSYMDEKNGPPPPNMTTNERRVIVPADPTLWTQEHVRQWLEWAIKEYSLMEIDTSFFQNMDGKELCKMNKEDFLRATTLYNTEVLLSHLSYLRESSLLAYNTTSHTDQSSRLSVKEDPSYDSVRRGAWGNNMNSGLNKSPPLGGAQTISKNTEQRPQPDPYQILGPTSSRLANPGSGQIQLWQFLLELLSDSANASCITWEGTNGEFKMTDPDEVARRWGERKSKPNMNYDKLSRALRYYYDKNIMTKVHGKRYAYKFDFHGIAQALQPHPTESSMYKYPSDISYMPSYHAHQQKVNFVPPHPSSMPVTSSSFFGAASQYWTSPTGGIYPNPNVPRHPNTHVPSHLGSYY
# In short: (§1)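 Pools of DNA-barcoded human transcription factors, expressed in yeast as GST fusions on glutathione beads and combined with a tag-only sample, were incubated with 200 nmole of a 16-mer random double-stranded DNA library. Incubation took 30 min at room temperature in Tris/NaCl/DTT/glycerol buffer and was followed by washing, 0.1% formaldehyde crosslinking, proximity ligation (BsaI/T4 ligase, 1 h, 37 °C), PCR amplification and sequencing on an Illumina NextSeq500. Binding signal is the ratio of a hexamer's read frequency for a factor to its frequency for the tag-only sample.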
# ELK1 = target: T2, ELK1 (Homo sapiens, UniProt P19419 1-428); conditions: protein: recombinant; tags: N-terminal GST; dsDNA, one strand shown
# T2 sequence: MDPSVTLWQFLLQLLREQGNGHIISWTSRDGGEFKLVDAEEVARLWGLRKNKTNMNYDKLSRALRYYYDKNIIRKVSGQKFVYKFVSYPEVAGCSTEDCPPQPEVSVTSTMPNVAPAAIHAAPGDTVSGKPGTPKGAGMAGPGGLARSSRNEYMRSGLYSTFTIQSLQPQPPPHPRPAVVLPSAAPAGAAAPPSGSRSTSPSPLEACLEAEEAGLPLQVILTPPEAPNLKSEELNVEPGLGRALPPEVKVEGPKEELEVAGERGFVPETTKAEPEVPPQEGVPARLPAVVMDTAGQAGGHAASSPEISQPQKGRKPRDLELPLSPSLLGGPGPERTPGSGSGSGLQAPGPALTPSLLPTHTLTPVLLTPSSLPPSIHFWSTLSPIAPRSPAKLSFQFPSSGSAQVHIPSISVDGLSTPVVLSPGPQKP
# In short: as §1
# GABPA = target: T3, GABPA (Homo sapiens, UniProt Q06546 1-454); conditions: protein: recombinant; tags: N-terminal GST; dsDNA, one strand shown
# T3 sequence: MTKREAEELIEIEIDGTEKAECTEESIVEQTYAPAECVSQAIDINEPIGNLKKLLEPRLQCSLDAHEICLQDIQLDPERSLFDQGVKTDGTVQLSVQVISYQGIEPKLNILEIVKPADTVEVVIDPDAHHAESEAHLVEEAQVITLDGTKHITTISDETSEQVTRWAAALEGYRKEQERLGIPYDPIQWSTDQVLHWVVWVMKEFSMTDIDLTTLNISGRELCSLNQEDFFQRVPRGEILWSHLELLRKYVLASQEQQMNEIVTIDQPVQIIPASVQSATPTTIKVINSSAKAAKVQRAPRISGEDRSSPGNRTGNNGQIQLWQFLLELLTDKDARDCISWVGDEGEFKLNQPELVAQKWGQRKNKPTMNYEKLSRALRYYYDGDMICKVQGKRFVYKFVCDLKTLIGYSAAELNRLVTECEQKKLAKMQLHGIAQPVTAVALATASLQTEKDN
# In short: as §1
# ERG = target: T4, ERG (Homo sapiens, UniProt P11308 1-479); conditions: protein: recombinant; tags: N-terminal GST; dsDNA, one strand shown
# T4 sequence: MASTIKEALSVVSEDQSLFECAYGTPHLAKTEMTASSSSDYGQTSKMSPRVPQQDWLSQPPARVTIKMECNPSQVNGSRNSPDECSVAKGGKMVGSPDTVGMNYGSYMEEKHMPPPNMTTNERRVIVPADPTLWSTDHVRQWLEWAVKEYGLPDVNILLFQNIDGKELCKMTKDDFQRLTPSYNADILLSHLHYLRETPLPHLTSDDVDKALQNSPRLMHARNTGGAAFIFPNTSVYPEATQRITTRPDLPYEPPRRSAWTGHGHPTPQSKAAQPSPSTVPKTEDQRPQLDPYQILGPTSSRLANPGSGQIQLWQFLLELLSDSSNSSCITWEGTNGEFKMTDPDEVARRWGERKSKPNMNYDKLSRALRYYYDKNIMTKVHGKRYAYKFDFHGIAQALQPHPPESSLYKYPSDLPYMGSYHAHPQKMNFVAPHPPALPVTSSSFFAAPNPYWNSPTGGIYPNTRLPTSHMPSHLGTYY
# In short: as §1
# ELF1 = ELF1 (Homo sapiens, UniProt P32519 1-619); conditions: protein: recombinant; tags: N-terminal GST; dsDNA, one strand shown
# In short: as §1
# EHF = target: T5, EHF (Homo sapiens, UniProt Q9NZC4 1-300); conditions: protein: recombinant; tags: N-terminal GST; dsDNA, one strand shown
# T5 sequence: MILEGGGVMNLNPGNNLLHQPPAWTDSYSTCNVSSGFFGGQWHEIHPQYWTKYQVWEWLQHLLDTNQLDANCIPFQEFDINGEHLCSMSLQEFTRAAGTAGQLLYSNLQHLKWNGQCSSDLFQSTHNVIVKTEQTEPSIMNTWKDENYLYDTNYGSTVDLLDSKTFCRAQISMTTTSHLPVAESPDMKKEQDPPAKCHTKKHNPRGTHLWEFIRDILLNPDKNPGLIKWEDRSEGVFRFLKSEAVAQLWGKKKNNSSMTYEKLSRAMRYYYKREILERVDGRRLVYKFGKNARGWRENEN
# In short: as §1
# SPI1 = SPI1 (Homo sapiens, UniProt P17947 1-270); conditions: protein: recombinant; tags: N-terminal GST; dsDNA, one strand shown
# In short: as §1
# SPIB = SPIB (Homo sapiens, UniProt Q01892 1-262); conditions: protein: recombinant; tags: N-terminal GST; dsDNA, one strand shown
# In short: as §1
# ELK3 = target: T6, ELK3 (Homo sapiens, UniProt P41970 1-407); conditions: protein: recombinant; tags: N-terminal GST; dsDNA, one strand shown
# T6 sequence: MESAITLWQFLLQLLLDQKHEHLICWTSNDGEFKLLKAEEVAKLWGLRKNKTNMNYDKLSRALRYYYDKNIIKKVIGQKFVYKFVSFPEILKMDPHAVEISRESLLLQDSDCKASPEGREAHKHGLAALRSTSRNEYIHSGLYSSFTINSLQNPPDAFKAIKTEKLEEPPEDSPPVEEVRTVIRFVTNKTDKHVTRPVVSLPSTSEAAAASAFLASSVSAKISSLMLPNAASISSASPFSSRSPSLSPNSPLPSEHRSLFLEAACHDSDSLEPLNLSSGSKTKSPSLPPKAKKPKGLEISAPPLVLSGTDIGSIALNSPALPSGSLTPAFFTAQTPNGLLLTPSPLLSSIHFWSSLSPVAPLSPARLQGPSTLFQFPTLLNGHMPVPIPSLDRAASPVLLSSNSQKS
# In short: as §1
# FEV = target: T7, FEV (Homo sapiens, UniProt Q99581 1-238); conditions: protein: recombinant; tags: N-terminal GST; dsDNA, one strand shown
# T7 sequence: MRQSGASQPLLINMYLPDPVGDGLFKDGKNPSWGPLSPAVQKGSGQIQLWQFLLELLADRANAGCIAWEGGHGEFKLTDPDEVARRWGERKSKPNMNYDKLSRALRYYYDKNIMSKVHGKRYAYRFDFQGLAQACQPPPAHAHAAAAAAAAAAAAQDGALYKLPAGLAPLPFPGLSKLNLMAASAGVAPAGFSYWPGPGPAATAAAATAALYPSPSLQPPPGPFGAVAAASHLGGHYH
# In short: as §1
# ETV5 = ETV5 (Homo sapiens, UniProt P41161 1-510); conditions: protein: recombinant; tags: N-terminal GST; dsDNA, one strand shown
# In short: as §1
# HSF1 = HSF1 (Homo sapiens, UniProt Q00613 1-529); conditions: protein: recombinant; tags: N-terminal GST; chain copies: 3; dsDNA, one strand shown
# In short: as §1
# SPIC = target: T8, SPIC (Homo sapiens, UniProt Q8N5J4 1-248); conditions: protein: recombinant; tags: N-terminal GST; dsDNA, one strand shown
# T8 sequence: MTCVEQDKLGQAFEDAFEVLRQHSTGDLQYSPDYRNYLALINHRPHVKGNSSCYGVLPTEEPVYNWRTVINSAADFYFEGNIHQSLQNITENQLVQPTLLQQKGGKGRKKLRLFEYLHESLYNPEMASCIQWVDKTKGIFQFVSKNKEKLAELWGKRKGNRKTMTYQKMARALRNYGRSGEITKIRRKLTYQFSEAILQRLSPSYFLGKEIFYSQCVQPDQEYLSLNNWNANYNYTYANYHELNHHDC
# In short: as §1
# ELF4 = ELF4 (Homo sapiens, UniProt Q99607 1-663); conditions: protein: recombinant; tags: N-terminal GST; dsDNA, one strand shown
# In short: as §1
# ELK4 = target: T9, ELK4 (Homo sapiens, UniProt P28324-2 1-405); conditions: protein: recombinant; tags: N-terminal GST; dsDNA, one strand shown
# T9 sequence: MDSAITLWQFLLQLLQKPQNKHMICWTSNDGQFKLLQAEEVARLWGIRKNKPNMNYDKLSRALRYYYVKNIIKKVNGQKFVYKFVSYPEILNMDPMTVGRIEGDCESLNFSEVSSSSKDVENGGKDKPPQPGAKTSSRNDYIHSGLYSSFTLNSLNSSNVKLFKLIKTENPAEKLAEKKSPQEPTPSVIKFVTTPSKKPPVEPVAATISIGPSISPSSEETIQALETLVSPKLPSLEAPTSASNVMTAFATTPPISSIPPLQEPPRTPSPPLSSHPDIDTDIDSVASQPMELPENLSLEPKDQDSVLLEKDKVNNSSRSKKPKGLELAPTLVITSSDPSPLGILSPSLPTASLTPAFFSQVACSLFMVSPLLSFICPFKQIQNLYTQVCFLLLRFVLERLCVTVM
# In short: as §1
# ETV2 = target: T10, ETV2 (Homo sapiens, UniProt O00321 1-342); conditions: protein: recombinant; tags: N-terminal GST; dsDNA, one strand shown
# T10 sequence: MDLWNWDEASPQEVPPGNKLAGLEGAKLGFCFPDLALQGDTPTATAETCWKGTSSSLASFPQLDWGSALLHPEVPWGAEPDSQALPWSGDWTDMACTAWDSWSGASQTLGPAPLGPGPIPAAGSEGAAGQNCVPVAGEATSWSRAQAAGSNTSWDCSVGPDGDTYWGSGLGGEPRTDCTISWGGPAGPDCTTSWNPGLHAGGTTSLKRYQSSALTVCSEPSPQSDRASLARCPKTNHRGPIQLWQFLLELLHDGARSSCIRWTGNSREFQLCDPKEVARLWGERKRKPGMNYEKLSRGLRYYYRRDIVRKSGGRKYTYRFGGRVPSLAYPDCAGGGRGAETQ
# In short: as §1
# ELF3 = target: T11, ELF3 (Homo sapiens, UniProt P78545 1-371); conditions: protein: recombinant; tags: N-terminal GST; dsDNA, one strand shown
# T11 sequence: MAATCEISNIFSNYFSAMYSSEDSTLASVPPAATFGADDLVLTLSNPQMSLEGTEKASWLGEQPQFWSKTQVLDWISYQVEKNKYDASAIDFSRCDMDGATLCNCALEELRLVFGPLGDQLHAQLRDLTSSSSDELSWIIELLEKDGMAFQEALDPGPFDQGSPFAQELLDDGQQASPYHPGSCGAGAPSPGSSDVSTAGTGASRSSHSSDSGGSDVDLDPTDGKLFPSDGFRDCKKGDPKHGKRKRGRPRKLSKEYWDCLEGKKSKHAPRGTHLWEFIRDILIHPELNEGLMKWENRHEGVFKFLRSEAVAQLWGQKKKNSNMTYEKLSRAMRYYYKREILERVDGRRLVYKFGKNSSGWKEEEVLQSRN
# In short: as §1
# CRX = CRX (Homo sapiens, UniProt O43186 1-299); conditions: protein: recombinant; tags: N-terminal GST; dsDNA, one strand shown
# In short: as §1
# ETV1 = ETV1 (Homo sapiens, UniProt P50549 1-477); conditions: protein: recombinant; tags: N-terminal GST; dsDNA, one strand shown
# In short: as §1
# Chain of ELF4 (Q99607 whole entry): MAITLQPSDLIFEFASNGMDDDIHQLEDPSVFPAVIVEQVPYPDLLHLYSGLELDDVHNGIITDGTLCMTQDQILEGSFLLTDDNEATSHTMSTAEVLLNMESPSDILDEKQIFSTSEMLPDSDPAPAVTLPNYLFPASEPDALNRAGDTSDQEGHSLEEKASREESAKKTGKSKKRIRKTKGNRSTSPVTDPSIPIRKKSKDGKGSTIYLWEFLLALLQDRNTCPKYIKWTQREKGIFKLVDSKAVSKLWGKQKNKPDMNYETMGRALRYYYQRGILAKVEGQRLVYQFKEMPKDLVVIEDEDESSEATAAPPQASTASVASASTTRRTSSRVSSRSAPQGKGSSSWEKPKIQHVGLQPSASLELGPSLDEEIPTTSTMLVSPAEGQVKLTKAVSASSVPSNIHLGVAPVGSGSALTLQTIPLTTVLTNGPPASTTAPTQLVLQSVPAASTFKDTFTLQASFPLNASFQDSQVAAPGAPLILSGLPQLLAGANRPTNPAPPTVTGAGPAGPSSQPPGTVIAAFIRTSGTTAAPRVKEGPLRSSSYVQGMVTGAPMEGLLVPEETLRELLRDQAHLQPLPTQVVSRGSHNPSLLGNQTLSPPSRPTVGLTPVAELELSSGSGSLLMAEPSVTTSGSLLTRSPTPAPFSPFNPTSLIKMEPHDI
# Chain of HSF1 (Q00613 whole entry): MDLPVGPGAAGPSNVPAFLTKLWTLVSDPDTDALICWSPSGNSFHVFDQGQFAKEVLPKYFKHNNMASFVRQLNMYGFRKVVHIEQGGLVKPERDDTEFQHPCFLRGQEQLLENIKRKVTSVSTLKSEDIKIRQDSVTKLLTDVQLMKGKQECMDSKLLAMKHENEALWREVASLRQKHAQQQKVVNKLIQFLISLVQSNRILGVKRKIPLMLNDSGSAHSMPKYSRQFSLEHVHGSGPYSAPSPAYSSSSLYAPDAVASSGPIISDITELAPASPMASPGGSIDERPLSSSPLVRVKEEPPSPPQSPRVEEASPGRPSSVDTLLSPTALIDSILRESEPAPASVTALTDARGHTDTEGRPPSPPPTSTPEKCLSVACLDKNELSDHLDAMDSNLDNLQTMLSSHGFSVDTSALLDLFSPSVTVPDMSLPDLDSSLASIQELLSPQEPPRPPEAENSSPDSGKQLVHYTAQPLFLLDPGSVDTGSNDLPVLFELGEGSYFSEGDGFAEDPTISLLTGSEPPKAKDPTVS
# Chain of ELF1 (P32519 whole entry): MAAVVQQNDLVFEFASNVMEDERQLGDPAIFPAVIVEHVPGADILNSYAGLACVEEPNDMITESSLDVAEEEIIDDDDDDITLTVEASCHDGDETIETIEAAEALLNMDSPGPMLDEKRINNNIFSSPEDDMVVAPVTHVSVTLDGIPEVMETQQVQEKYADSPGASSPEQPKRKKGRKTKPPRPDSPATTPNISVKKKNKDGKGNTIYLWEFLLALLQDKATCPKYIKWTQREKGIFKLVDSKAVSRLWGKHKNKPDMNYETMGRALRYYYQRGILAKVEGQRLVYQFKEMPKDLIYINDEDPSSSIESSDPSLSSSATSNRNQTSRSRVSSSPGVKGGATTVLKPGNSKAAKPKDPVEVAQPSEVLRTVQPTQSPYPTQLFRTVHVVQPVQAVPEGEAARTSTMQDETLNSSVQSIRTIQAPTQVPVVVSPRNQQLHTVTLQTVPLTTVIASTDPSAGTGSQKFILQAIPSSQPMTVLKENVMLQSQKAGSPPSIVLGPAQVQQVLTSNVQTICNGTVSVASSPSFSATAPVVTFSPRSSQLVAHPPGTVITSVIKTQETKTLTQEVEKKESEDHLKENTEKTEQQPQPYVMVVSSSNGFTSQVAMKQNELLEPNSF
# Chain of ETV1 (P50549 whole entry): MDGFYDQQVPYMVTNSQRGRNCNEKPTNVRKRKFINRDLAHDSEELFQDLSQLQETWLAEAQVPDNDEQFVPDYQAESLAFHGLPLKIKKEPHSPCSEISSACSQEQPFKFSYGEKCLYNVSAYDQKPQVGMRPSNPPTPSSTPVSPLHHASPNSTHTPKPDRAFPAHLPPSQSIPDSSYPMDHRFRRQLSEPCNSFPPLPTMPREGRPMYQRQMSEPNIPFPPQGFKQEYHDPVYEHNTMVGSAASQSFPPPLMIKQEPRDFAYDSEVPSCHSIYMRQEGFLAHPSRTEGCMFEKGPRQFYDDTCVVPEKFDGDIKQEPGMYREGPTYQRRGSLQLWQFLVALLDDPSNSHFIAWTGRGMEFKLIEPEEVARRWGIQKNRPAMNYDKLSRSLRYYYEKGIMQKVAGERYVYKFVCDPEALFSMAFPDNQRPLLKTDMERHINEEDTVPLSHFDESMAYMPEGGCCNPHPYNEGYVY
# Chain of SPIB (Q01892 whole entry): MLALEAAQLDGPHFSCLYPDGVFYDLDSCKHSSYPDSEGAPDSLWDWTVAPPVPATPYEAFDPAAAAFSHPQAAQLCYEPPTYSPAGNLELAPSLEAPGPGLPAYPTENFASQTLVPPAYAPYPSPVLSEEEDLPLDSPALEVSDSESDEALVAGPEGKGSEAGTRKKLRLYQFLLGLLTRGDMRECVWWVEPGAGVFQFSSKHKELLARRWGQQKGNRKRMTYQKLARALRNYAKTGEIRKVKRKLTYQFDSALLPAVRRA
# Chain of CRX (O43186 whole entry): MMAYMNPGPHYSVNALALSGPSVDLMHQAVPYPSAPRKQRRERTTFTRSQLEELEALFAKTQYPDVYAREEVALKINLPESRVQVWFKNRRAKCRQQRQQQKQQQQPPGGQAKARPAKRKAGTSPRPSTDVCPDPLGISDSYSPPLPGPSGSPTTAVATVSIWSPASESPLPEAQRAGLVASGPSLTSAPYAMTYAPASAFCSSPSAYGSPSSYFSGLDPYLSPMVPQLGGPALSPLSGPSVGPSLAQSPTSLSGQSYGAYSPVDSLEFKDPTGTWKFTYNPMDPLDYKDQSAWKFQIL
# Chain of ETV5 (P41161 whole entry): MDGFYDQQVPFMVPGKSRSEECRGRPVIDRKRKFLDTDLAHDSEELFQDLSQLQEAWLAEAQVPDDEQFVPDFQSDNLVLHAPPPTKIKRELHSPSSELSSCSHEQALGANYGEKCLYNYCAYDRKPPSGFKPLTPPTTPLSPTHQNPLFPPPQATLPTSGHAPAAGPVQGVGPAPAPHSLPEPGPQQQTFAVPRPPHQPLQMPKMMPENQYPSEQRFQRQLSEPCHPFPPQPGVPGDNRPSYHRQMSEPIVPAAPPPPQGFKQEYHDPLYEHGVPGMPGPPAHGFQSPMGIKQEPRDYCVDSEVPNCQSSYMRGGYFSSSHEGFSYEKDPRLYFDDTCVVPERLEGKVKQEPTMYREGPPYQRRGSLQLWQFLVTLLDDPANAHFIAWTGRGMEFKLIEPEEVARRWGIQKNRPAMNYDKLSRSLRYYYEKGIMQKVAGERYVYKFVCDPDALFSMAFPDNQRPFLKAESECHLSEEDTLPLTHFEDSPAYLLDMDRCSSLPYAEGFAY
sequence,measurement,setting,value
TATCCA,binding signal,FLI1,"1.3 fold enrichment (6-mer frequency, TF over GST control)"
same,binding signal,ELK1,"1.36 fold enrichment (6-mer frequency, TF over GST control)"
same,binding signal,GABPA,"1.3 fold enrichment (6-mer frequency, TF over GST control)"
same,binding signal,ERG,"1.22 fold enrichment (6-mer frequency, TF over GST control)"
same,binding signal,ELF1,"1.29 fold enrichment (6-mer frequency, TF over GST control)"
same,binding signal,EHF,"1.26 fold enrichment (6-mer frequency, TF over GST control)"
same,binding signal,SPI1,"1.27 fold enrichment (6-mer frequency, TF over GST control)"
same,binding signal,SPIB,"1.36 fold enrichment (6-mer frequency, TF over GST control)"
same,binding signal,ELK3,"1.37 fold enrichment (6-mer frequency, TF over GST control)"
same,binding signal,FEV,"1.29 fold enrichment (6-mer frequency, TF over GST control)"
same,binding signal,ETV5,"1.27 fold enrichment (6-mer frequency, TF over GST control)"
same,binding signal,HSF1,"1.49 fold enrichment (6-mer frequency, TF over GST control)"
same,binding signal,SPIC,"1.4 fold enrichment (6-mer frequency, TF over GST control)"
same,binding signal,ELF4,"1.29 fold enrichment (6-mer frequency, TF over GST control)"
same,binding signal,ELK4,"1.33 fold enrichment (6-mer frequency, TF over GST control)"
same,binding signal,ETV2,"1.37 fold enrichment (6-mer frequency, TF over GST control)"
same,binding signal,ELF3,"1.31 fold enrichment (6-mer frequency, TF over GST control)"
same,binding signal,CRX,"1.75 fold enrichment (6-mer frequency, TF over GST control)"
same,binding signal,ETV1,"1.27 fold enrichment (6-mer frequency, TF over GST control)"
